Experiments:
Settings in all cases: concentration: 1 μM, replicates: in singlicate; n = 1
[1] = system: JAK1(JH2domain-pseudokinase)
[2] = system: JAK2(JH1domain-catalytic)
[3] = system: JAK3(JH1domain-catalytic)
JNK1 = system: T1, JNK1
T1 construct: gene MAPK8

JNK2 = system: T2, JNK2
T2 construct: gene MAPK9

JNK3 = system: T3, JNK3
T3 construct: gene MAPK10

KIT-autoinhibited = system: KIT-autoinhibited
KIT = system: KIT
LATS1 = system: LATS1
LATS2 = system: LATS2
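Further: KINOMEscan kinase panel screen.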

Structure (SMILES)	%Inh [1]	%Inh [2]	%Inh [3]	%Inh (JNK1)	%Inh (JNK2)	%Inh (JNK3)	%Inh (KIT-autoinhibited)	%Inh (KIT)	%Inh (LATS1)	%Inh (LATS2)
CSc1ccc(NC2=C(c3ccc(Cl)cc3)C(=O)NC2=O)cc1 [SB-317658]	0%	0%	0%	0%	19%	3%	0%	29%	8%	0%
c1ccc(Oc2ccc(Nc3ccnc4cc(-c5ccc(CN6CCCCC6)o5)ccc34)cc2)nc1 [GW567143]	0%	2%	0%	22%	30%	7%	8%	96.5%	0%	0%
O=C(Nc1n[nH]c2nc(-c3ccccc3O)ccc12)C1CC1 [SB-711880]	0%	0%	0%	38%	31%	24%	32%	0%	0%	0%
Fc1cc(Cl)ccc1Nc1ccnc2cc(-c3ccc(CN4CCSCC4)o3)ccc12 [GW560106]	0%	0%	0%	13%	34%	1%	11%	100%	73%	0%
COC(=O)Nc1nc2cc(Oc3ccc(NC(=O)Nc4cccc(SC)c4)cc3)ccc2[nH]1.Cl [GW697999]	0%	0%	0%	16%	16%	0%	50%	99.9%	43%	0%
Cc1ccc(NC(=O)c2ccnc(N3CCCCC3)c2)cc1-c1ccc(C(=O)NCC2CC2)cc1 [GW775610]	0%	90%	95.2%	42%	43%	28%	8%	87%	0%	0%
N#CC1(c2cccc(C(=O)Nc3cccc(Oc4ccc5nc(NC(=O)C6CC6)sc5n4)c3)c2)CC1	15%	0%	0%	0%	0%	0%	76%	99.9%	0%	0%
CC(=O)Nc1cn2nc(Oc3cccc(NC(=O)c4cccc(C(F)(F)F)c4)c3)ccc2n1	5%	0%	0%	26%	0%	0%	87%	100%	5%	0%
O=C(O)C(F)(F)F.O=c1[nH]ccc2nc(N[C@@H]3CCNC3)nc(Nc3cc(Cl)cc(Cl)c3)c12 [GSK2188764]	98%	92.2%	100%	36%	7%	25%	2%	73%	42%	59%
COc1ccc(C)c(Nc2ccnc(Nc3ccc(-c4cnc[nH]4)cc3)n2)c1.Cl [GW784041]	76%	14%	0%	14%	0%	0%	0%	70%	12%	0%
Cl.Cl.NC(CNC(=O)c1cc(Br)c(-c2ccnc3[nH]ccc23)s1)c1ccccc1 (centres unmarked) [GSK1322949]	0%	94.3%	96.8%	44%	37%	28%	0%	38%	54%	93.7%
NCCC(NC(=O)c1cc(Br)c(-c2ccnc3[nH]ccc23)s1)c1ccccc1.O=C(O)C(F)(F)F.O=C(O)C(F)(F)F (centres unmarked) [GSK1307810]	0%	97.1%	98.7%	30%	15%	16%	0%	73%	83%	93%
O=C(Nc1n[nH]c2nc(-c3cccc(O)c3)ccc12)C1CC1 [SB-711805]	21%	29%	0%	25%	8%	5%	13%	30%	0%	1%
Cn1cc(-c2cnc(N)c3c(-c4ccc5c(c4)CCN5C(=O)Cc4ccccc4)csc23)cn1 [GSK2593074]	0%	26%	0%	13%	0%	0%	32%	100%	1%	23%
Cl.Cl.NCC(NC(=O)c1cc(-c2cccnc2)c(-c2ccnc3[nH]ccc23)s1)c1ccccc1 (centres unmarked) [GSK1323434]	0%	31%	79%	44%	61%	41%	0%	19%	0%	11%
COc1cc(Nc2ccnc3cc(-c4ccncc4)ccc23)cc(OC)c1OC.Cl [GW494610]	0%	12%	0%	49%	54%	37%	0%	76%	0%	0%

Structure (SMILES)	%Inh [1]	%Inh [2]	%Inh [3]	%Inh (JNK1)	%Inh (JNK2)	%Inh (JNK3)	%Inh (KIT-autoinhibited)	%Inh (KIT)	%Inh (LATS1)	%Inh (LATS2)
COc1cc(Nc2nccc(N3CCC(NC(=O)Nc4ccc5c(c4)OCO5)C3)n2)cc(OC)c1OC (centres unmarked) [GSK1379766]	47%	89%	0%	34%	0%	35%	5%	66%	0%	12%
Cc1nn2c(=O)cc(N3CCO[C@H](C)C3)nc2n1Cc1cccc(Cl)c1Cl [GSK2373693]	0%	22%	0%	16%	9%	7%	0%	51%	0%	0%
O=C1NC(=O)C(c2ccccc2Cl)=C1Nc1cccc(Cl)c1 [SB-342409]	0%	24%	65%	19%	12%	3%	0%	0%	0%	0%
CN(C)c1ncnc2nc[nH]c12 [SKF-31736]	34%	0%	30%	23%	0%	0%	19%	0%	0%	0%
COc1ccc(C2=C(Nc3cccc(O)c3)C(=O)NC2=O)cc1 [SB-390766]	0%	13%	0%	21%	16%	1%	2%	14%	0%	0%
O=C(Nc1n[nH]c2nc(-c3ccccc3)ccc12)C1CC1 [SB-708999]	0%	17%	51%	16%	6%	6%	0%	8%	6%	0%
Nc1ncnc2scc(-c3ccc(NC(=O)Cc4cc(F)ccc4F)cc3)c12.O=C(O)C(F)(F)F [SB-731254-M]	49%	27%	0%	35%	19%	18%	87%	100%	13%	36%
CNc1nccc(-c2ccc3c(N)n[nH]c3c2)n1 [GSK2206003]	57%	47%	15%	46%	36%	29%	0%	57%	0%	17%
CN1CCN(Cc2ccc(NC(=O)Nc3ccc(N(C)c4ccnc(Nc5ccc(CS(C)(=O)=O)cc5)n4)cc3)cc2)CC1.Cl [GW827654]	84%	99.9%	98.5%	92.7%	76%	88%	61%	100%	20%	37%
COc1cccc(C2=C(Nc3cccc(O)c3)C(=O)NC2=O)c1 [SB-390771]	0%	15%	94.2%	46%	50%	28%	0%	15%	0%	1%
CCNc1nccc(-c2c(-c3ccc(F)cc3)ncn2C2CCN(C)CC2)n1	80%	0%	0%	75%	96.4%	96.3%	0%	0%	0%	0%
Cc1ccc(-c2ccc3occ(-c4ccc(S(C)=O)cc4)c3c2)nn1 (centres unmarked)	0%	0%	0%	0%	0%	0%	0%	0%	13%	0%
COc1cccc(NC(=O)NCCNc2ccnc(Nc3ccc(F)cc3)n2)c1 [GSK1379879]	0%	22%	0%	25%	17%	13%	0%	46%	0%	0%
Cl.O=C(Nc1ccc(Oc2ccc3[nH]c(NC(=O)c4ccco4)nc3c2)cc1)Nc1cc(C(F)(F)F)ccc1F [GW683134]	0%	43%	0%	15%	33%	0%	1%	100%	30%	0%
COC(=O)Nc1nc2ccc(Oc3ccc(NC(=O)Nc4cc(C(F)(F)F)ccc4F)cc3)cc2[nH]1.Cl [GW654607]	0%	55%	16%	0%	65%	7%	0%	100%	0%	0%
Nc1cccc(-c2ccc3c(N)n[nH]c3c2)c1 [GSK2193613]	12%	8%	0%	18%	13%	3%	83%	23%	0%	27%
